{"source": "PubChem BioAssay AID686971", "about": "(National Center for Advancing Translational Sciences (NCATS), 2013)", "note": "Hit rate of the full screen: of about 360,000 compounds, about 7,500 (2.1%) were called active. Where a call stands in place of a potency, no number is given. About 8% were inconclusive and are not listed. The call rests on the fitted dose curve; in most records, active means well fitted cell-killing curve with a large enough effect; inconclusive means small, poorly fitted or top-dose-only effect, or effect the other way, or another doubt; inactive means no such curve, though single readings can be large or run the other way. The full list was thinned out, with actives kept by preference. Potency means the concentration at half of the fitted maximal effect.", "data": [{"experiment": "qHTS for induction of synthetic lethality in tumor cells producing 2HG: qHTS for the HT-1080-IDH1KD cell line", "details": "HT-1080 IDH1 knockdown viability, ATP luminescence, 48 h; series mostly up to 46.1 µM", "how_it_was_run": "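HT-1080-IDH1KD cells (IDH1 knocked down), 750/well in RPMI with 5% FBS, treated with compound 48 h at 37 degrees C. Viability by CellTiter-Glo luminescence, normalised to DMSO and no-cell wells; concentration-response curves classed.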", "values": [{"smiles": "O[C@H]1CN(Cc2cccs2)[C@@H](c2ccc(Cl)cc2)C[C@@H]1n1cc(C2CC2)nn1", "Potency": "inactive"}, {"smiles": "Nc1nc(SCC(=O)NCCN2CCOCC2)nc2sc3c(c12)CCC3", "Potency": "inactive"}, {"smiles": "Cc1nc(N2CCN(c3ccccn3)CC2)c2c(C)c(C(=O)Nc3ccc(F)cc3)sc2n1", "Potency": "inactive"}, {"smiles": "O=C(COC(=O)c1ccc(S(=O)(=O)N2CCCCCC2)cc1)Nc1ccccc1C(F)(F)F", "Potency": "inactive"}, {"smiles": "Cc1cc(NC(=O)/C=C/C(=O)N(c2ccccc2C)C(C(=O)NC2CCCC2)c2ccc(F)cc2)no1", "note": "(stereo not given)", "Potency": "10 µM (active)"}, {"smiles": "CCOC(=O)C1(C)CCCN(C(=O)c2cccc(Cl)c2)C1", "note": "(stereo not given)", "Potency": "inactive"}, {"smiles": "O=C(OC12CC3CC(CC(C3)C1)C2)c1ccc(NCc2cc(O)ccc2O)cc1", "Potency": "23.1 µM (active)"}, {"smiles": "CC(C)NC(=O)N1Cc2cc(C(=O)NCC(F)(F)F)nc(-c3cccc(-c4cc5ccccc5o4)c3)c2[C@@H]1CCO", "Potency": "inactive"}, {"smiles": "CCC(=O)N1CCC(C)(C(=O)Nc2cc(OC)c(OC)c(OC)c2)C1", "note": "(stereo not given)", "Potency": "inactive"}, {"smiles": "O=C(NCC(F)(F)F)c1ccc(S(=O)(=O)NCCc2ccc3c(c2)OCCO3)cc1", "Potency": "inactive"}, {"smiles": "CCCc1nc2ccccc2c(=O)n1NC(=O)c1c(O)c2ccccc2[nH]c1=O", "Potency": "11.2 µM (active)"}, {"smiles": "CCN(CC)C(=O)N(CC)Cc1ccccc1", "Potency": "inactive"}, {"smiles": "O=C(CNC(=O)N1CC(=O)Nc2ccccc21)Nc1ccc(Br)cc1F", "Potency": "inactive"}, {"smiles": "Cc1cc2nnc(SCC(=O)N3CCN(c4ccccc4)CC3)n2c(N)n1", "Potency": "inactive"}, {"smiles": "Cc1c(C(=O)NCC(c2ccco2)N2CCCC2)oc2ccc(Cl)cc12", "note": "(stereo not given)", "Potency": "23.1 µM (active)"}, {"smiles": "O=S1(=O)CC(N2CCSCC2)CN1Cc1cn(Cc2cccc(Cl)c2)nn1", "note": "(stereo not given)", "Potency": "inactive"}, {"smiles": "COc1ccc(NC(=O)C2(C)Cc3c(-c4ccc(C(N)=O)cc4)ccnc3O2)cc1", "note": "(stereo not given)", "Potency": "inactive"}, {"smiles": "CC(C)n1ncc2c(C(=O)N3CCN(Cc4cccs4)CC3)cc(C3CC3)nc21", "Potency": "inactive"}, {"smiles": "CCOC(=O)c1c(C(C#N)C#N)cc(C)nc1C", "Potency": "inactive"}, {"smiles": "CC1=C/C(=N\\OS(=O)(=O)c2ccccc2)C=CC1=O", "Potency": "20 µM (active)"}, {"smiles": "COC(=O)[C@H](CCSC)NC(=O)Nc1ccc(OC)cc1", "Potency": "inactive"}, {"smiles": "COc1ccc(CNC(=O)Cc2ccc(-c3ccccc3)cc2)cc1OC", "Potency": "14.6 µM (active)"}, {"smiles": "O=C(/C(=C/c1cccc(Cl)c1)c1nc2ccccc2[nH]1)c1ccccc1", "Potency": "3.26 µM (active)"}, {"smiles": "COc1cccc(NC(=O)Nc2ccc(F)cc2)c1", "Potency": "inactive"}, {"smiles": "CC1(C2CC2)NC(=O)N(CC(=O)N2CCN(c3ccccc3F)CC2)C1=O", "note": "(stereo not given)", "Potency": "inactive"}, {"smiles": "O=C(Nc1cnn(Cc2ccc(Cl)cc2)c1)C1CCCC1", "Potency": "inactive"}, {"smiles": "COc1cccc(/C=N/NC(=O)c2[nH]nc3c2CCc2ccccc2-3)c1O", "Potency": "3.66 µM (active)"}, {"smiles": "CCCCCCN1CCN(C2CN(Cc3cn(CCCCCC)nn3)S(=O)(=O)C2)CC1", "note": "(stereo not given)", "Potency": "inactive"}, {"smiles": "CC(C)CCC(=O)Nc1cc(S(=O)(=O)N2CCOCC2)ccc1N1CCCC1", "Potency": "inactive"}, {"smiles": "CNN/C(N=Cc1ccc([N+](=O)[O-])s1)=N\\S(=O)(=O)c1cc(C)c(Cl)cc1SCc1ccccc1", "Potency": "inactive"}, {"smiles": "O=C(NCc1cccnc1)Nc1ccccc1F", "Potency": "inactive"}, {"smiles": "COc1ccc(CCNC(=O)c2cnc(Cl)c(Cl)c2)cc1", "Potency": "inactive"}, {"smiles": "COc1ccc(S(=O)(=O)NCCCc2ccccc2)cc1", "Potency": "inactive"}, {"smiles": "O=C(NCCc1ccccc1)c1cccc(NC(=O)c2ccccc2)c1", "Potency": "inactive"}, {"smiles": "CCOC(=O)/C(=N\\Nc1ccccc1Cl)N(C)C1CCS(=O)(=O)C1", "note": "(stereo not given)", "Potency": "inactive"}, {"smiles": "COc1ccc(CN2CCC(C)(Oc3cccc(F)c3)C2)c2ccccc12", "note": "(stereo not given)", "Potency": "inactive"}, {"smiles": "Cc1cc(C)nc(Nc2n[nH]c(-c3ccccc3N)n2)n1", "Potency": "32.6 µM (active)"}, {"smiles": "O=C(NCc1cccnc1)C(=O)Nc1nc(-c2ccccc2)cs1", "Potency": "4.61 µM (active)"}, {"smiles": "Cc1ccc(S(=O)(=O)Nc2nc(N)n(-c3ccccc3)n2)cc1", "Potency": "inactive"}, {"smiles": "CCCCCCn1c(SCC(=O)c2ccccc2)nc2c1c(=O)[nH]c(=O)n2C", "Potency": "inactive"}, {"smiles": "CCc1nc2ccc(C(=O)Nc3ccc(OC)c(OC)c3)cn2c1N(C)C(=O)c1cccc(OC)c1", "Potency": "inactive"}, {"smiles": "COc1ccc(C(=O)Nc2ccccc2C(=O)N2CCN(c3ccccc3)CC2)cc1", "Potency": "inactive"}, {"smiles": "CC(C)(C)N1C(=O)c2c(C(=O)OCc3ccccc3)[nH]c(-c3ccccc3)c2C1=O", "Potency": "inactive"}, {"smiles": "CC(C)n1c(-c2cccs2)nc2ccccc21", "Potency": "inactive"}, {"smiles": "COC(=O)c1cn(CC(=O)NCc2cccs2)c2ccccc12", "Potency": "inactive"}, {"smiles": "CCOC(=O)C1CCCN(C(=O)c2cc(-c3cccs3)oc2C)CC1", "note": "(stereo not given)", "Potency": "inactive"}, {"smiles": "O=C1OCCC1=COCCCCOC=C1CCOC1=O", "Potency": "inactive"}, {"smiles": "COc1cccc(/C=C2\\C=C(c3ccc(C)cc3)OC2=O)c1OC(C)=O", "Potency": "inactive"}, {"smiles": "O=C(N/N=C/c1ccc(Cl)cc1)c1nc2ccc([N+](=O)[O-])cc2c(=O)[nH]1", "Potency": "inactive"}, {"smiles": "CN1CCn2cnc(C(=O)NCC(=O)OC(C)(C)C)c2C1=O", "Potency": "inactive"}, {"smiles": "CC(=O)c1ccc(Nc2nc(C(N)c3ccccc3)cs2)cc1", "note": "(stereo not given)", "Potency": "inactive"}, {"smiles": "Cc1ccc(OS(=O)Nc2cccc3nccnc23)cc1", "note": "(stereo not given)", "Potency": "11.2 µM (active)"}, {"smiles": "CCOC(=O)/C=C/C(=O)OCC(=O)NC(c1ccccc1)c1ccccc1", "Potency": "20.6 µM (active)"}, {"smiles": "COc1ccc2c(CC(=O)N3CCc4cc(OC)c(OC)cc4C3)coc2c1", "Potency": "inactive"}, {"smiles": "CCOC(=O)N1CCN(S(=O)(=O)c2ccc(OC)cc2)CC1", "Potency": "inactive"}, {"smiles": "CCOC(=O)c1cc(-c2sc(NC(=O)c3ccccc3)nc2C)n(-c2ccc(Br)cc2)n1", "Potency": "inactive"}, {"smiles": "CC(=O)OCC(C)n1c(=O)c2ccccc2n1C(C)=O", "note": "(stereo not given)", "Potency": "inactive"}, {"smiles": "CCCNC(=O)c1cc2c(c(-c3cccc(-c4ccc(C#N)cc4)c3)n1)[C@@H](CCO)N(C(=O)CC)C2", "Potency": "inactive"}, {"smiles": "O=C(CSc1ccccc1)Nc1ccc(C(=O)Nc2cccc(O)c2)cc1", "Potency": "inactive"}, {"smiles": "COCCCN1C(=O)C(CC(=O)NCc2cccs2)CC(C(=O)N2CCOCC2)=C1C", "note": "(stereo not given)", "Potency": "inactive"}, {"smiles": "Cc1c(CCO)c(=O)[nH]n1C(=O)c1c(F)cccc1F", "Potency": "6.31 µM (active)"}, {"smiles": "CCN(CC)CCn1c2ccc(Cl)cc2c2nc(C)sc21", "Potency": "inactive"}, {"smiles": "CCOC(=O)c1cnn2c(SC)ncnc12", "Potency": "inactive"}, {"smiles": "CCOC(=O)C1C(C)C(C(C)(C)C)N(S(=O)(=O)c2ccc(C)cc2)C1c1ccccc1", "note": "(stereo not given)", "Potency": "inactive"}, {"smiles": "COc1cc2c(=O)n(C)c3ccccc3c2cc1OC", "Potency": "inactive"}]}]}
